# HP1b chromo inh: blocks HP1-beta chromodomain binding to methylated histone tails; 390,000 tested, 0.56% active; AlphaScreen HP1-beta / biotin-H3K9me3 peptide binding; P83916; Potency, µM (highest dose often 114 µM), without a hit: at the highest dose activity change, negative = inhibition, most hits filed as inhibitors; further: nearly all actives have a fitted effect of over 70% in size
# Target sequence (P83916 whole entry, looked up): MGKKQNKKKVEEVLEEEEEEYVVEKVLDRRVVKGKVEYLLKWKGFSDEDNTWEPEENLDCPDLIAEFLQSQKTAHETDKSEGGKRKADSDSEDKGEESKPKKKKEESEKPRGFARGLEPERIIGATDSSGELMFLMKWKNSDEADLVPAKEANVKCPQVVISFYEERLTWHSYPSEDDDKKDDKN
#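 AlphaScreen: HP1-beta (50 nM) preformed 30 min with biotin-H3(1-18)K9me3 peptide (50 nM) in PBS pH 7.4, 0.01% Tween-20. Compound added for 30 min at RT, then streptavidin donor/nickel chelate acceptor beads (10 ug/mL) for 30 min.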
# G9a block: G9a (human) methyltransferase inhibition. Q96KQ7. G9a H3K9 monomethylation, AlphaScreen, 2 h. Potency, µM (highest dose often 102 µM), for inactives: at the top dose activity, negative = inhibition, usual class: inhibitors. 350,000 tested, 8.8% active. AID 504332; further: on the % scale 0 is the no-effect control and ±100 the full control effect; nearly all actives have a fitted effect of over 75% in size
# Target sequence (Q96KQ7 913-1193 limits assumed): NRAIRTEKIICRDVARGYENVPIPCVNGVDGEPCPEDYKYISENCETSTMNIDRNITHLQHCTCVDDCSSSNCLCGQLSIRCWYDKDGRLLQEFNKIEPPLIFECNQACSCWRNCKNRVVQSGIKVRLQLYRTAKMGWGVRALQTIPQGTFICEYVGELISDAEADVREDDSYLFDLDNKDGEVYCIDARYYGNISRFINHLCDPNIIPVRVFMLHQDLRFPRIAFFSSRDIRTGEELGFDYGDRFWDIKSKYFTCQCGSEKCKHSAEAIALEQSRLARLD
#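 Compounds were preincubated with 20 nM G9a for 15 min, after which biotinylated H3K9 peptide (500 nM) and SAM (20 uM) started a 2 h room-temperature reaction. Monomethylated product was quantified by antibody-based AlphaScreen chemiluminescence.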
# JMJD2A Tudor: inhibitors of human JMJD2A Tudor domain; AlphaScreen JMJD2A-Tudor / H3K4me3 peptide binding; Potency, µM (top dose mostly 114 µM), for inactives: at the highest dose activity change, negative = inhibition, actives largely listed as inhibitors; 390,000 tested, 4.4% active; AID 504339; further: on the % scale 0 is the no-effect control and ±100 the full control effect; nearly all actives have a fitted effect of over 50% in size
# BAZ2B block: blocks human BAZ2B; Q9UIF8; 360,000 tested, 4.4% active; AID 504333; Potency, µM (series often up to 114 µM), without a hit: at the top dose activity change, negative = inhibition, usual class: inhibitors; AlphaScreen BAZ2B-H3K14Ac peptide displacement; further: on the % scale 0 is the no-effect control and ±100 the full control effect; nearly all actives have a fitted effect of over 60% in size
#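 Compounds, titrated to a top concentration of 110 uM, were incubated 30 min at room temperature with preformed BAZ2B/acetyl-K14 H3 peptide complex (50 nM each). Proximity signal was measured by AlphaScreen after 20 min with beads.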
# GLS inhibitor: inhibitors of human glutaminase (GLS); GLS enzymatic activity, qHTS titration; 410,000 tested, 0.21% active; Potency, µM (titrated, usually from 45.5 µM), for inactives: top-dose activity change, negative = inhibition, usual class: inhibitors; AID 624170; further: on the % scale 0 is the no-effect control and ±100 the full control effect
#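 Glutamate formation by hKGA was monitored fluorometrically using coupled glutamate oxidase, HRP and Amplex Red. Substrate was added as 1 mM L-glutamine solution; incubation was 30 min at RT after an initial read.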
# The depositor's hits bear a star; ? = inconclusive; · = not tested or not shown; [ ] = another dose, or the depositor's remark. Sampled rows, rich in hits. Any-hit rate of the full collection: about 10%. The call rests on the fitted dose curve; in most records, active means well fitted curve in the direction sought with a large enough effect; inconclusive means small, poorly fitted or top-dose-only effect, or another doubt; inactive means no such curve, though single readings can be large; an effect the other way counts as inactive or inconclusive. Potency means the concentration at half of the fitted maximal effect.
SMILES,HP1b chromo inh,G9a block,JMJD2A Tudor,BAZ2B block,GLS inhibitor
COCCCN1C(=O)C(CC(=O)NCc2ccco2)CC(C(=O)N(C(C)C)C(C)C)=C1C (stereo unspecified),·,·,·,·,-1%
O=C(NC(Cc1ccccc1)C(=O)O)/C(=C/c1ccc(Cl)cc1)NC(=O)c1ccco1 (stereo unspecified),0%,50µM*,-10%,-1%,?
COc1ccc(C2=C(C)C(N3CCC(C(=O)NCc4ccco4)CC3)=NS2(=O)=O)cc1,13%,3%[59 µM],-6%,-15%,-2%
COc1ccccc1Nc1ccc(N)cc1,?,13µM*,50µM*,28µM*,11µM*
CCn1c(=O)n(CC(=O)Nc2cc(OC)c(OC)c(OC)c2)c(=O)c2ccccc21,10%,-12%,-13%,-6%,8%
CC(C)NC(=O)C1CCCN(S(=O)(=O)c2ccc3c(ccn3C)c2)C1 (stereo unspecified),27%[57 µM],4%[59 µM],-4%,2%,1%
N#Cc1nc(-c2ccc(Cl)cc2)oc1N1CCCCC1,-60%,?,?,40µM*,-8%
C=CCn1c(C(C)NC(=O)c2ccc(C)cc2)n[nH]c1=S (stereo unspecified),24%,40µM*,8.9µM*,3%,-5%
CN(C)S(=O)(=O)c1cccc(NC(=O)CNCC2CCCCC2)c1,-28%,14µM*,22µM*,?,-8%
O=P(c1ccccc1)(c1ccccc1)c1ccccc1C(Br)Br,·,·,·,·,8%
CC1=Nc2ccccc2/C1=C\c1nc(-c2ccccc2)oc1O,5%,?,?,?,-6%
Cc1ccc(NC(=O)CN(C)CC(=O)Nc2ccc(F)c(Cl)c2)cc1,?,32µM*,14µM*,50µM*,7%
Cn1cc(C2=C(c3cn(CCCSC(=N)N)c4ccccc34)C(=O)NC2=O)c2ccccc21,·,7.9µM*,·,·,·
Nn1cnnc1SC1CCCCC1NS(=O)(=O)c1ccccc1 (stereo unspecified),7%,?,-21%,71µM*,-1%
CCOC(=O)/C(C#N)=C\c1ccc(N2CCN(C/C=C/c3ccccc3)CC2)cc1,75%,81%[59 µM],14%,6%,-7%
CCN(CC)C(=O)c1sc(NC(=O)Cc2ccccc2)c(C#N)c1C,18%,1%[59 µM],-22%,-14%,-5%
CCN(CC)c1ccc(NC(=O)c2ccccc2)cc1S(=O)(=O)Nc1ccccc1OC,?,1µM*,79µM*,-36%,0%
CC(C)(NO)/C(=N/O)c1ccc(Br)cc1,1%,32µM*,28µM*,?,20%
O=C(O)c1ccc(-c2cccc(Cl)c2)o1,10%,·,-24%,·,2%
CCOCCCN1C(=O)CN(C2CCCCCC2)C(=O)C1c1ccc(OC(C)C)c(OC)c1 (stereo unspecified),46%,-25%[59 µM],-11%,-20%,7%
OCCC1CN(Cc2ccon2)CCN1Cc1ccc(F)c(F)c1 (stereo unspecified),17%,·,-14%,0%,-3%
CC1CC[C@]2(CO)CC[C@]3(C)C(=CCC4[C@@]5(C)CCC(O)C(C)(C)C5CC[C@@]43C)C2C1C (stereo partly specified),·,-12%[2.33 µM],·,·,·
O=[N+]([O-])c1cccc(S(=O)(=O)NCCCn2ccnc2)c1,1%,25%[59 µM],-23%,50µM*,1%
COc1ccccc1-c1sc2ccccc2c1-c1ccc2c(c1)OCO2,50%,4%,27%,6%,0%
C[N+]1(C)CCC(OC(=O)CC(O)(c2ccccc2)C2CCCC2)C1 (stereo unspecified),·,·,·,·,-1%
SMILES,HP1b chromo inh,G9a block,JMJD2A Tudor,BAZ2B block,GLS inhibitor
O=[N+]([O-])c1ccc(-c2cnc(SC(c3ccccc3)c3ccccc3)[nH]2)cc1,?,13µM*,?,40µM*,-8%
CC1CCCCC1NS(=O)(=O)c1ccc(S(=O)(=O)NCc2ccncc2)cc1 (stereo unspecified),27%,18µM*,-12%,?,2%
COc1ccc(N2CCN(C(=O)c3cnc(N4CCOCC4)c4ccccc34)CC2)cc1,-1%[57 µM],?,-32%,?,2%
Oc1ccc(N=Nc2cccc(C(F)(F)F)c2)cc1C=Nc1ccc(N2CCOCC2)cc1,?,?,?,?,-2%
COc1ccc2c(C)cc(SCC(=O)Nc3ncc(Cl)cc3Cl)nc2c1,26%,25µM*,-6%,-3%,0%
COc1ccccc1/C=N/NC(=S)Nc1cccnc1,30%,1%,-24%,-15%,-10%
NNc1nc(Nc2ccccc2)nc(N2CCCCC2)n1,19%,-7%,?,79µM*,29%
COc1cccc(C2/C(=C(\O)c3ccc4c(c3)OCCO4)C(=O)C(=O)N2Cc2cccnc2)c1 (stereo unspecified),43%,56µM*,-14%,-36%,1%

# Source: PubChem BioAssay (National Center for Advancing Translational Sciences (NCATS))
